# According to PubChem BioAssay (Tox21):
# Unmarked numbers belong to inactive results. Records with an inconclusive call do not appear. Where a call stands in place of a potency, no number is given. Calls of active or inactive are those of the source. Calls follow the shape of the dose curve; as a rule, active = well fitted curve in the direction sought with a large enough effect in the repeat runs; inconclusive = weak or mixed curves; inactive = no such curve, though single readings can be large; an effect the other way counts as inactive or inconclusive.
# What was measured:
# [1] = A CellTox Green Cytotoxicity Assay to monitor cytotoxicity in HEK293 cells - 40 hour (AID 1224871); also: nearly all actives have a fitted effect of over 45% in size; also: potency is read from the fitted curve at half-maximal effect
# Method in brief: (§1)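 HEK293 cells, 600/well, were preincubated 5 hours and then exposed to compounds at 37 C for up to 40 hours. A cell-impermeant cyanine dye staining dead-cell DNA was read by fluorescence at 0, 8, 16, 24, 32 and 40 h time points.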
# [2] = qHTS RealTime-Glo MT Cell Viability Assay in HEK293 cells - 16 hour (AID 1224872); also: nearly all actives have a fitted effect of over 50% in size; also: potency is read from the fitted curve at half-maximal effect; as to activity change, negative = cytotoxicity: top concentration of the series differs between compounds
# Method in brief: (§2)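 Tox21 10K qHTS, HEK293, 600 cells/well, RealTime-Glo reagent co-dispensed with cells; 5 h preincubation, compound by pintool, 37 C, luminescence at 0–40 h.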
# [3] = qHTS RealTime-Glo MT Cell Viability Assay in HepG2 cells - 8 hour (AID 1224873); also: nearly all actives have a fitted effect of over 55% in size; also: potency is read from the fitted curve at half-maximal effect
# Method in brief: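 HepG2 cells mixed with RealTime-Glo MT reagents (NanoLuc plus cell-permeant prosubstrate) were seeded at 600 cells/well, incubated 5 h at 37 C/5% CO2, then pinned with compounds in DMSO; nonlytic luminescence tracked viability during 40 h treatment.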
# [4] = qHTS RealTime-Glo MT Cell Viability Assay in HEK293 cells - 40 hour (AID 1224874); conditions: RealTime-Glo luminescence; max response: active compounds read low; also: nearly all actives have a fitted effect of over 50% in size; also: potency is read from the fitted curve at half-maximal effect
# Method in brief: (§3)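 600 cells/well were plated with the nonlytic NanoLuc/prosubstrate reagent, pre-incubated 5 h, then given 23 nL of compound in DMSO. Incubation at 37 C for 40 h, with luminescence from viable-cell-reduced substrate read repeatedly from 0 h.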
# [5] = A CellTox Green Cytotoxicity Assay to monitor cytotoxicity in HEK293 cells - 24 hour (AID 1224875); also: nearly all actives have a fitted effect of over 45% in size; also: potency is read from the fitted curve at half-maximal effect; as to activity change: series mostly up to about 77 µM
# Method in brief: as §1
# [6] = A CellTox Green Cytotoxicity Assay to monitor cytotoxicity in HepG2 cells - 16 hour (AID 1224876); also: nearly all actives have a fitted effect of over 45% in size; also: potency is read from the fitted curve at half-maximal effect
# Method in brief: (§4)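 HepG2 cells, 600/well, preincubated 5 h with CellTox Green dye, then exposed to Tox21 compounds in DMSO at 37 C for up to 40 h. Dead-cell DNA fluorescence read at the indicated time point.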
# [7] = qHTS RealTime-Glo MT Cell Viability Assay in HepG2 cells - 32 hour (AID 1224877); also: nearly all actives have a fitted effect of over 55% in size; also: potency is read from the fitted curve at half-maximal effect
# Method in brief: (§5)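 Cells + NanoLuc/prosubstrate dispensed (600 cells/well) → 5 h at 37 C/5% CO2 → compounds in DMSO transferred → 40 h incubation at 37 C, luminescence read at 0, 8, 16, 24, 32, 40 h.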
# [8] = A CellTox Green Cytotoxicity Assay to monitor cytotoxicity in HepG2 cells - 24 hour (AID 1224878); also: nearly all actives have a fitted effect of over 45% in size; also: potency is read from the fitted curve at half-maximal effect
# Method in brief: as §4
# [9] = A CellTox Green Cytotoxicity Assay to monitor cytotoxicity in HepG2 cells - 40 hour (AID 1224879); also: nearly all actives have a fitted effect of over 40% in size; also: potency is read from the fitted curve at half-maximal effect
# Method in brief: as §4
# [10] = qHTS RealTime-Glo MT Cell Viability Assay in HEK293 cells - 0 hour (AID 1224880)
# Method in brief: as §3
# [11] = A CellTox Green Cytotoxicity Assay to monitor cytotoxicity in HEK293 cells - 32 hour (AID 1224881); also: nearly all actives have a fitted effect of over 40% in size; also: potency is read from the fitted curve at half-maximal effect
# Method in brief: as §1
# [12] = A CellTox Green Cytotoxicity Assay to monitor cytotoxicity in HepG2 cells - 0 hour (AID 1224882); also: nearly all actives have a fitted effect of over 35% in size
# Method in brief: as §4
# [13] = A CellTox Green Cytotoxicity Assay to monitor cytotoxicity in HepG2 cells - 32 hour (AID 1224883); also: nearly all actives have a fitted effect of over 50% in size; also: potency is read from the fitted curve at half-maximal effect
# Method in brief: as §4
# [14] = qHTS RealTime-Glo MT Cell Viability Assay in HepG2 cells - 16 hour (AID 1224885); also: nearly all actives have a fitted effect of over 50% in size; also: potency is read from the fitted curve at half-maximal effect
# Method in brief: as §5
# [15] = qHTS RealTime-Glo MT Cell Viability Assay in HEK293 cells - 8 hour (AID 1224887); also: nearly all actives have a fitted effect of over 50% in size; also: potency is read from the fitted curve at half-maximal effect; as to activity change, negative = cytotoxicity: top concentration of the series differs between compounds
# Method in brief: as §3
# [16] = A CellTox Green Cytotoxicity Assay to monitor cytotoxicity in HEK293 cells - 16 hour (AID 1224888); also: nearly all actives have a fitted effect of over 35% in size
# Method in brief: as §1
# [17] = qHTS RealTime-Glo MT Cell Viability Assay in HepG2 cells - 0 hour (AID 1224889); also: nearly all actives have a fitted effect of over 50% in size
# Method in brief: as §5
# [18] = A CellTox Green Cytotoxicity Assay to monitor cytotoxicity in HepG2 cells - 8 hour (AID 1224890); also: nearly all actives have a fitted effect of over 45% in size; also: potency is read from the fitted curve at half-maximal effect
# Method in brief: as §4
# [19] = qHTS RealTime-Glo MT Cell Viability Assay in HEK293 cells - 24 hour (AID 1224886); also: nearly all actives have a fitted effect of over 50% in size; also: potency is read from the fitted curve at half-maximal effect; as to activity change, negative = cytotoxicity: top concentration of the series differs between compounds
# Method in brief: as §2
# [20] = A CellTox Green Cytotoxicity Assay to monitor cytotoxicity in HEK293 cells - 8 hour (AID 1224884); also: nearly all actives have a fitted effect of over 35% in size
# Method in brief: as §1
smiles,measurement,setting,value
CN(C)CCc1c[nH]c2ccccc12,Potency,[1],inactive
same,Potency,[2],inactive
same,Potency,[3],inactive
same,max response,[4],-4.01%
same,Potency,[5],inactive
same,Potency,[6],inactive
same,Potency,[7],inactive
same,Potency,[8],inactive
same,Potency,[9],inactive
same,Potency,[10],inactive
same,Potency,[11],inactive
same,Potency,[12],inactive
same,Potency,[13],inactive
same,Potency,[14],inactive
same,Potency,[15],inactive
same,Potency,[16],inactive
same,Potency,[17],inactive
same,Potency,[18],inactive
CCCCC(CC)COC(=O)c1ccccc1C(=O)OCC(CC)CCCC (stereo not given),Potency,[1],inactive
same,Potency,[2],inactive
same,Potency,[3],inactive
same,max response,[4],1.87%
same,Potency,[5],inactive
same,Potency,[6],inactive
same,Potency,[7],inactive
same,Potency,[8],inactive
same,Potency,[9],inactive
same,Potency,[10],inactive
same,Potency,[11],inactive
same,Potency,[12],inactive
same,Potency,[13],inactive
same,Potency,[14],inactive
same,Potency,[19],inactive
same,Potency,[15],inactive
same,Potency,[16],inactive
same,Potency,[17],inactive
same,Potency,[18],inactive
Clc1c(Cl)c(Cl)c(Cl)c(Cl)c1Cl,cytotoxicity increase,[1],-20.6% [at 6.97 µM]
same,"activity change, negative = cytotoxicity",[2],3.93% [at 6.97 µM]
same,"viability change, negative = cytotoxic",[3],1.69% [at 6.97 µM]
same,max response,[4],8.77%
same,activity change,[5],"-16.1% [at 6.97 µM, active compounds read high]"
same,cytotoxicity increase,[6],0.26% [at 6.97 µM]
same,"activity change, negative = cytotoxic",[7],0.7% [at 6.97 µM]
same,cytotoxicity,[8],0.224% [at 6.97 µM]
same,cytotoxicity increase,[9],-0.205% [at 6.97 µM]
same,"activity change, negative = cytotoxicity",[10],2.6% [at 6.97 µM]
same,cytotoxicity increase,[11],-13.5% [at 6.97 µM]
same,cytotoxicity,[12],1.34% [at 6.97 µM]
same,cytotoxicity increase,[13],-1.01% [at 6.97 µM]
same,"activity change, negative = cytotoxic",[14],-0.903% [at 6.97 µM]
same,"activity change, negative = cytotoxicity",[19],2.9% [at 6.97 µM]
same,"activity change, negative = cytotoxicity",[15],4.5% [at 6.97 µM]
same,activity change,[16],"-13.4% [at 6.97 µM, active compounds read high]"
same,"activity change, negative = cytotoxicity",[17],6.05% [at 6.97 µM]
same,cytotoxicity increase,[18],1.99% [at 6.97 µM]
Cc1ccc([N+](=O)[O-])[c]2c1[O][Hg]2,Potency,[1],674 nM (active)
same,Potency,[2],3380 nM (active)
same,Potency,[3],2130 nM (active)
same,Potency,[4],3010 nM (active)
same,Potency,[5],1510 nM (active)
same,Potency,[6],3010 nM (active)
same,Potency,[7],2390 nM (active)
same,Potency,[8],2680 nM (active)
same,Potency,[9],1900 nM (active)
same,Potency,[10],inactive
same,Potency,[11],674 nM (active)
same,Potency,[12],inactive
same,Potency,[13],2130 nM (active)
same,Potency,[20],inactive
same,Potency,[14],2390 nM (active)
same,Potency,[19],3380 nM (active)
same,Potency,[15],3790 nM (active)
same,Potency,[17],inactive
same,Potency,[18],3790 nM (active)
COP(=S)(OC)Oc1nc(Cl)c(Cl)cc1Cl,Potency,[1],inactive
same,Potency,[2],inactive
same,Potency,[3],inactive
same,max response,[4],-0.946%
same,Potency,[5],inactive
same,Potency,[6],inactive
same,Potency,[7],inactive
same,Potency,[8],inactive
same,Potency,[9],inactive
same,Potency,[10],inactive
same,Potency,[11],inactive
same,Potency,[12],inactive
same,Potency,[13],inactive
same,Potency,[20],inactive
same,Potency,[14],inactive
same,Potency,[19],inactive
same,Potency,[16],inactive
same,Potency,[17],inactive
same,Potency,[18],inactive
OCC(Br)CBr (stereo not given),Potency,[1],inactive
same,Potency,[2],inactive
same,Potency,[3],inactive
same,max response,[4],-11.1%
same,Potency,[5],inactive
same,Potency,[6],inactive
same,Potency,[7],inactive
same,Potency,[8],inactive
same,Potency,[9],inactive
same,Potency,[10],inactive
same,Potency,[11],inactive
same,Potency,[12],inactive
same,Potency,[13],inactive
same,Potency,[20],inactive
same,Potency,[14],inactive
same,Potency,[15],inactive
same,Potency,[16],inactive
same,Potency,[17],inactive
same,Potency,[18],inactive
CC[N+]1(CC)CCC(OC(=O)C(O)(c2ccccc2)c2ccccc2)C1 (stereo not given),Potency,[1],inactive
same,Potency,[2],inactive
same,Potency,[3],inactive
same,max response,[4],2.71%
same,Potency,[5],inactive
same,Potency,[6],inactive
same,Potency,[7],inactive
same,Potency,[8],inactive
same,Potency,[9],inactive
same,Potency,[10],inactive
same,Potency,[11],inactive
same,Potency,[12],inactive
same,Potency,[13],inactive
same,Potency,[14],inactive
same,Potency,[19],inactive
same,Potency,[15],inactive
same,Potency,[16],inactive
same,Potency,[17],inactive
same,Potency,[18],inactive
[O]=[Cr][O][Cr]=[O],Potency,[1],inactive
same,Potency,[2],inactive
same,Potency,[3],inactive
same,max response,[4],17.9%
same,Potency,[5],inactive
same,Potency,[6],inactive
same,Potency,[7],inactive
same,Potency,[8],inactive
same,Potency,[9],inactive
same,Potency,[10],inactive
same,Potency,[11],inactive
same,Potency,[12],inactive
same,Potency,[13],inactive
same,Potency,[20],inactive
same,Potency,[14],inactive
same,Potency,[15],inactive
same,Potency,[16],inactive
same,Potency,[17],inactive
same,Potency,[18],inactive
CNC(=O)CSP(=O)(OC)OC,Potency,[1],inactive
same,Potency,[2],inactive
same,Potency,[3],inactive
same,max response,[4],5.27%
same,Potency,[5],inactive
same,Potency,[6],inactive
same,Potency,[7],inactive
same,Potency,[8],inactive
same,Potency,[9],inactive
same,Potency,[10],inactive
same,Potency,[11],inactive
same,Potency,[12],inactive
same,Potency,[13],inactive
same,Potency,[20],inactive
same,Potency,[14],inactive
same,Potency,[19],inactive
same,Potency,[15],inactive
same,Potency,[16],inactive
same,Potency,[17],inactive
same,Potency,[18],inactive
CC(C)NCC(O)c1ccccc1Cl (stereo not given),Potency,[1],inactive
same,Potency,[2],inactive
same,Potency,[3],inactive
same,max response,[4],1.74%
same,Potency,[5],inactive
same,Potency,[6],inactive
same,Potency,[7],inactive
same,Potency,[8],inactive
same,Potency,[9],inactive
same,Potency,[10],inactive
same,Potency,[11],inactive
same,Potency,[12],inactive
same,Potency,[13],inactive
same,Potency,[20],inactive
same,Potency,[14],inactive
same,Potency,[19],inactive
same,Potency,[15],inactive
same,Potency,[16],inactive
same,Potency,[17],inactive
same,Potency,[18],inactive
[Cl-].[Cl-].[Cl-].[Yb+3],Potency,[1],inactive
same,Potency,[2],inactive
same,Potency,[3],inactive
same,max response,[4],28.3%
same,Potency,[5],inactive
same,Potency,[6],inactive
same,Potency,[7],inactive
same,Potency,[8],inactive
same,Potency,[9],inactive
same,Potency,[10],inactive
same,Potency,[11],inactive
same,Potency,[12],inactive
same,Potency,[13],inactive
same,Potency,[20],inactive
same,Potency,[14],inactive
same,Potency,[19],inactive
same,Potency,[15],inactive
same,Potency,[16],inactive
same,Potency,[17],inactive
same,Potency,[18],inactive
CCCC[N+]1(C)CCCC1 (tested in a mixture with another compound),Potency,[1],inactive
same,Potency,[2],inactive
same,Potency,[3],inactive
same,max response,[4],8.56%
same,Potency,[5],inactive
same,Potency,[6],inactive
same,Potency,[7],inactive
same,Potency,[8],inactive
same,Potency,[9],inactive
same,Potency,[10],inactive
same,Potency,[11],inactive
same,Potency,[12],inactive
same,Potency,[13],inactive
same,Potency,[20],inactive
same,Potency,[14],inactive
same,Potency,[19],inactive
same,Potency,[15],inactive
same,Potency,[16],inactive
same,Potency,[17],inactive
